Among the data in PubChem BioAssay (NCI) are growth values, retold here.

Molecules are shown by their SMILES. About 83,000 compounds went through this panel and 20% of them were active in at least one assay; those are over-represented in the sample as a whole.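 Plates (96-well) were seeded with cells, treated with compound at one concentration, and incubated for 48 hours before percent growth was determined.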 Active and inactive are the calls of the source. Rule for the calls: active = growth percent below 10; inactive = the rest.

The subject of the test is NCI/ADR-RES ovarian. As to the kind of experiment: NCI-60 one-dose screen, 48 h (100 = growth as untreated, 0 = no growth, -100 = all killed). As to conditions: 10 µM unless noted.
For `CN1CCN(Cc2ccc(NC(=O)c3cncc(C#Cc4cnc5ccc(OCC6(C)COC6)nn45)c3)cc2C(F)(F)F)CC1`, the growth was -58.1% (active).

Regarding `CC(=O)c1cc(C(=O)c2ccc(Br)cc2)n2cc(C)cc(C)c12`, the growth is 86.3% (inactive).

As for `COC(=O)C[Se]C(=O)Cc1c(C)n(C(=O)c2ccc(Cl)cc2)c2ccc(OC)cc12`, the growth is 9.78% (active).

On to `N#Cc1cccc(CN2CCC3=C(C2)C(=O)N(Cc2ccc(Cl)cc2)C2=NCCCN23)c1`, for which the growth was 13.4% (inactive).

Consider `C=CCn1c(SCC(=O)Nc2ccc(C(=O)/C=C/c3ccc(C)cc3)cc2)nnc1-c1c[nH]c2ccccc12`, for which the growth is 98.4% (inactive).

`CCCn1cnc2c(c1=N)C(c1ccc(OC)cc1)c1sc3c(CC)cccc3c1O2` (stereo not drawn): the growth is 7.77% (active).

As to `Cc1ccc(-c2cc3nc(C(Cl)Cl)nc(C)n3n2)cc1`, the growth is 110% (inactive).

As for `CCOC(=O)C(=O)CC(=O)N1C(=S)NC(=O)C1CC(C)C` (stereo not drawn), the growth was 95.3% (inactive).

Consider `COc1ccc(-c2nc(C(Cl)Cl)nc3cc(-c4ccccc4)nn23)cc1`, for which the growth was 9.82% (active).

With `CNC(=O)c1cc(-c2ccc(NS(=O)(=O)c3ccc(C)cc3)cc2)nc2cccnc12`, the growth was 100% (inactive).

`NC(N)=Nc1ccc(Oc2cccc(Nc3ccc(Cl)c(C(F)(F)F)c3)c2)cn1`: the growth was 53.6% (inactive).

For `CCN1CCN(Cc2ccc(C(=O)Nc3ccc(C)c(Oc4ccc(-c5[nH]nc6ncnc(N)c56)cc4)c3)cc2C(F)(F)F)CC1`, the growth is 67.2% (inactive).

On to `COc1ccc(NC(=O)Nc2ccc3c(ccn3C(=O)c3cccc(F)c3)c2)cc1`, for which the growth is 65.5% (inactive).

Consider `CCn1c(SCC(=O)Nc2cccc(C(=O)/C=C/c3ccccc3Cl)c2)nc2ccccc2c1=O`, for which the growth was 93.4% (inactive).

Regarding `COc1ccc(-c2nn(-c3ccc(S(C)(=O)=O)cc3)cc2/C=N/O)cc1`, the growth is 107% (inactive).

Take `NC(N)=Nc1ccc(Oc2ccc(Nc3ccc(Cl)c(C(F)(F)F)c3)cc2)cc1`: the growth was 91.9% (inactive).

As for `COc1ccc(NC(=O)CSc2nnc(-c3ccc4nc(-c5ccc(OC)c(OC)c5)[nH]c4c3)o2)cc1OC`, the growth is 96.1% (inactive).

Consider `Cc1ccc(-n2c(/C=C3\C(=O)Nc4ccccc43)ccc2CO)cc1`, for which the growth is 55.7% (inactive).

In the case of `O=C(NNc1nc2cc(F)ccc2n2c(CO)ccc12)c1cnccn1`, the growth is 3.02% (active).

Regarding `Nc1ccccc1NC(=O)c1ccc(NC(=O)C/C=C/c2cccnc2)cn1`, the growth was 19% (inactive).

With `Cn1ccnc1C(=O)/C=C/c1ccc(CNC(=O)c2c(F)c(F)c(F)c(F)c2F)cc1`, the growth was 49.1% (inactive).

Consider `C#C[C@]1(O)CC[C@H]2[C@@H]3CC=C4c5sc(-c6cccc(O)c6)nc5CC[C@]4(C)[C@H]3CC[C@@]21C`, for which the growth was -12.5% (active).

In the case of `COc1cc2c(cc1OC)C(Sc1ccc(F)cc1)c1c(nc(N)c(C#N)c1N)O2` (stereo not drawn), the growth was -46.4% (active).

With `N#Cc1cn(Cc2ccc(Cl)cc2Cl)c(C(=O)c2ccc(Br)cc2)c1N`, the growth was 88.8% (inactive).

Turning to `O=C(O)c1ccc(-n2cc(CNc3cc(F)c(F)c(F)c3)c(-c3cccc(F)c3)n2)cc1`, the growth was 90.8% (inactive).

Turning to `CCc1cccc(NC(=O)CNc2cc(S(=O)(=O)N(C)C)cc(C)c2C)c1`, the growth was 100% (inactive).

Turning to `COc1ccc2c(c1)c(-c1cc(N)n3nc(-c4cn(C)c5ccc(OC)cc45)cc3n1)cn2C`, the growth is 120% (inactive).

With `C=C(C=O)[C@@H]1CC[C@]2(COC(C)=O)CC[C@]3(C)C(CC[C@@H]4[C@@]5(C)CC[C@H](OC(C)=O)C(C)(C)[C@@H]5CC[C@]43C)[C@@H]12` (stereo partly drawn), the growth was 1.48% (active).

As for `COc1ccc(-c2nc3ccc(-c4nnc(SCC(=O)Nc5ccc(C(=O)/C=C/c6ccc(Cl)cc6)cc5)o4)cc3[nH]2)cc1`, the growth is 107% (inactive).

Turning to `COc1ccc(/C=C(\C#N)C(=O)N2c3ccccc3Sc3ccc(SC)cc32)cc1F`, the growth was 92.7% (inactive).

Consider `O=C(CNc1nc(-c2cccc([N+](=O)[O-])c2)cs1)Nc1cccc(Cl)c1`, for which the growth was 105% (inactive).

Turning to `CC1(C)CC[C@]23CC[C@]4(C)[C@H](CC[C@@H]5[C@@]6(C)CCCN(CO)C(C)(C)[C@@H]6CC[C@]54C)[C@H]2[C@H]1OC3`, the growth was 101% (inactive).

Regarding `C=C(C=O)[C@@H]1CC[C@]2(C)[C@H](CC=C3[C@H]4[C@@H](C)[C@H](C)CC[C@]4(C(=O)OC)CC[C@]32C)[C@@]1(C)CCC#N`, the growth is 8.1% (active).

Take `CN(C)C(=O)c1cc(-c2ccc3ncnc(NCc4ccccc4)c3c2)cnc1N`: the growth was 104% (inactive).

For the molecule `O=S(=O)(NCCCNc1nccc(-c2[nH]c(-c3ccccc3)nc2-c2ccc(Cl)c(O)c2)n1)c1cccc2ccccc12`, the growth was 34.6% (inactive).

On to `Nc1ccccc1NC(=O)c1ccc(NC(=O)C/C=C/c2cccnc2)cc1`, for which the growth is 50.8% (inactive).

On to `COc1cc(-c2nc(SCCC(C)C)nc(NNC(=O)c3ccncc3)c2C#N)cc(OC)c1OC`, for which the growth is 74.1% (inactive).

`O=C(NNc1nc2cc(F)c(F)cc2n2cccc12)c1cnccn1`: the growth is 2.66% (active).
